From PubChem BioAssay AID1159580 (chemical genetic matrix, 2015)
Values joined by “and” are separate entries in the source; they are usually repeats but may differ in a detail not shown here. Identical values can stand only once. The whole screen tested about 5,500 compounds, of which about 2,000 (36%) were called active. Another 18% or so got no clear call; they are omitted. No stated cut-off is given here; in the data, active means normalized growth mostly below about 0.91 (no sharp cut-off); inconclusive means no clear call, values can overlap the other calls; inactive means mostly above about 0.92. This is one part of the list.

Test: chemical genetic growth profiling, strain panel (AID 1159580);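 further: tested at 20 µM; growth read once vehicle control cultures reached saturation at 30 °C; 1 = growth at the plate median or of vehicle wells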
Details: S. cerevisiae deletion strains, growth OD

Measured: normalized growth

CC(=O)[C@H]1CCC2C3CC=C4C[C@@H](O)CC[C@]4(C)C3CC[C@@]21C (stereo partly specified)
inactive: locus YAL013W, strain DEP1, stronger effect = lower value 0.999 | locus YAL021C, strain ccr4, stronger effect = lower value 0.958 | locus YAL030W, strain snc1, stronger effect = lower value 0.956 | locus YBL061C, strain skt5, stronger effect = lower value 0.981 | locus YBR009C, strain hhf1, stronger effect = lower value 0.929 | locus YBR021W, strain FUR4, stronger effect = lower value 0.962 | locus YBR023C, strain chs3, stronger effect = lower value 0.969 | locus YBR171W, strain sec66, stronger effect = lower value 0.996 | locus YBR229C, strain ROT2, stronger effect = lower value 1.01 | locus YBR231C, strain swc5, stronger effect = lower value 0.955 | locus YBR279W, strain paf1, stronger effect = lower value 0.981 | locus YCL011C, strain gbp2, stronger effect = lower value 0.947 | locus YCL016C, strain dcc1, stronger effect = lower value 0.95 | locus YCL029C, strain bik1, stronger effect = lower value 0.966 | locus YCR088W, strain abp1, stronger effect = lower value 1.02 | locus YDL005C, strain med2, stronger effect = lower value 1 | locus YDL035C, strain GPR1, stronger effect = lower value 0.863 | locus YDL040C, strain nat1, stronger effect = lower value 1.01 | locus YDL074C, strain BRE1, stronger effect = lower value 0.836 | locus YDL101C, strain DUN1, stronger effect = lower value 0.985 | locus YDL134C, strain PPH21, stronger effect = lower value 0.957 | locus YDL185W, strain tfp1, stronger effect = lower value 1.02 | locus YDL192W, strain arf1, stronger effect = lower value 1.02 | locus YDR001C, strain nth1, stronger effect = lower value 1.02 | locus YDR069C, strain doa4, stronger effect = lower value 0.965 | locus YDR101C, strain arx1, stronger effect = lower value 1.01 | locus YDR150W, strain NUM1, stronger effect = lower value 1.01 | locus YDR159W, strain sac3, stronger effect = lower value 0.927 | locus YDR162C, strain NBP2, stronger effect = lower value 0.958 | locus YDR297W, strain sur2, stronger effect = lower value 0.973 | locus YDR318W, strain mcm21, stronger effect = lower value 0.94 | locus YDR334W, strain swr1, stronger effect = lower value 1.03 | locus YDR335W, strain msn5, stronger effect = lower value 0.958 | locus YDR388W, stronger effect = lower value 0.981 | locus YDR502C, strain sam2, stronger effect = lower value 0.943 | locus YEL003W, strain gim4, stronger effect = lower value 0.938 | locus YEL037C, strain rad23, stronger effect = lower value 0.976 | locus YEL061C, strain CIN8 (second series), stronger effect = lower value 1.01 | locus YEL061C, strain CIN8, stronger effect = lower value 1.01 | locus YER015W, strain faa2, stronger effect = lower value 0.939 | locus YER016W, strain bim1, stronger effect = lower value 0.996 | locus YER110C, stronger effect = lower value 1.03 | locus YER111C, strain swi4, stronger effect = lower value 1.01 | locus YER155C, strain BEM2, stronger effect = lower value 1.01 | locus YER167W, strain BCK2, stronger effect = lower value 0.926 | locus YFR010W, strain ubp6, stronger effect = lower value 1.05 | locus YGL078C, strain dbp3, stronger effect = lower value 1.02 | locus YGL086W, strain mad1, stronger effect = lower value 0.944 | locus YGL167C, strain pmr1, stronger effect = lower value 0.996 | locus YGL173C, strain kem1, stronger effect = lower value 0.923 | locus YGL227W, strain vid30, stronger effect = lower value 1.01 | locus YGL240W, strain doc1, stronger effect = lower value 0.982 | locus YGL248W, strain PDE1, stronger effect = lower value 0.962 | locus YGR078C, strain PAC10, stronger effect = lower value 0.879 | locus YGR135W, strain pre9, stronger effect = lower value 0.904 | locus YGR229C, strain SMI1, stronger effect = lower value 0.958 | locus YHR013C, strain ard1, stronger effect = lower value 0.948 | locus YHR027C, strain rpn1, stronger effect = lower value 0.961 | locus YHR030C, strain SLT2, stronger effect = lower value 0.95 and 0.954 | locus YHR079C, strain IRE1 (second series), stronger effect = lower value 0.998 | locus YHR079C, strain IRE1, stronger effect = lower value 0.988 | locus YHR094C, strain hxt1, stronger effect = lower value 1.03 | locus YHR129C, strain ARP1, stronger effect = lower value 1.01 | locus YHR200W, strain rpn10, stronger effect = lower value 0.965 | locus YIL066C, strain RNR3, stronger effect = lower value 0.865 | locus YIL073C, strain SPO22, stronger effect = lower value 0.807 | locus YIL125W, strain kgd1, stronger effect = lower value 1.03 | locus YIR030C, strain dcg1, stronger effect = lower value 1.04 | locus YJL092W, strain hpr5, stronger effect = lower value 0.97 | locus YJL095W, strain BCK1 (second series), stronger effect = lower value 0.935 | locus YJL115W, strain asf1, stronger effect = lower value 0.994 | locus YJL129C, strain trk1, stronger effect = lower value 0.935 | locus YJL134W, strain LCB3, stronger effect = lower value 1.01 | locus YJL154C, strain vps35, stronger effect = lower value 1.01 | locus YJL164C, strain tpk1, stronger effect = lower value 0.923 | locus YJL168C, strain set2, stronger effect = lower value 1.03 | locus YJL187C, strain SWE1 (second series), stronger effect = lower value 0.945 | locus YJR043C, strain POL32, stronger effect = lower value 0.991 | locus YJR066W, strain TOR1, stronger effect = lower value 0.866 | locus YJR075W, strain HOC1, stronger effect = lower value 0.933
active: locus YAL026C, strain drs2, stronger effect = lower value 0.788 | locus YCL069W, strain vba3, stronger effect = lower value 0.897 | locus YDR137W, strain rgp1, stronger effect = lower value 0.518 | locus YDR195W, strain ref2 1.28 [resistant] | locus YDR392W, strain spt3, stronger effect = lower value 0.335 | locus YER155C, strain BEM2 (second series), stronger effect = lower value 0.774 | locus YGL253W, strain hxk2, stronger effect = lower value 0.9 | locus YGR252W, strain gcn5, stronger effect = lower value 0.65 | locus YHR142W, strain chs7, stronger effect = lower value 0.862 | locus YJL166W, strain qcr8, stronger effect = lower value 0.895
0.754 (active) and 0.958 (inactive): locus YJL095W, strain BCK1, stronger effect = lower value
